# Compounds with a hit are over-represented: about 3% of the library has one in this group of screens.
# EBV LMP1 NFkB = Epstein-Barr LMP1 NF-kappaB reporter inhibition | LMP1-induced NF-kappaB luciferase reporter cells, luminescence | inhibition, % at 12.5 µM | 0.69% of 350,000 active; in the data active = inhibition above about 41%; inconclusive = no clear call, values can overlap the other calls;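 also: 0% = neutral control wells and 100% = reference inhibitor control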
# HIF-2a inh = HIF-2a inhibition; 0.72% of 360,000 active; inhibition, % at 18.8 µM; 786-0 RCC cells HIF-2a reporter, luciferase luminescence, overnight; AID 624352;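 active = inhibition of the luminescence signal of 40% or more relative to plate controls, in a single-dose primary screen at 18.75 µM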
# CF NFkB inh = blocks PAF-induced NF-kB reporter in cystic fibrosis cells. KKLEB NF-kB-GFP reporter, GFP fluorescence overnight. inhibition, % at 5 µM. 0.86% of 360,000 active;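 active = at least 50% inhibition at 5 µM, scaled per plate between neutral and stimulator controls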;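 also: PAF is a Pseudomonas aeruginosa culture filtrate used as stimulus; plate controls were PAF-stimulated DMSO wells for no effect and unstimulated DMSO wells for full effect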
# Peg3 prom inh = inhibitors of Peg3 promoter; HeLa PEG-Prom luciferase reporter, luminescence, overnight; inhibition, % at 20 µM; 1.7% of 360,000 active;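 active = inhibition of at least 50% at 20 µM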
# MITF TRPM1 inh = inhibitors of MITF-driven TRPM1 promoter in melanoma cells; SK-MEL-5 TRPM1 promoter luciferase, 24 h; inhibition, % at 12.5 µM; 0.83% of 330,000 active; AID 488899;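 active = mean inhibition across replicates of 60% or more, whatever share of single replicates reaches that level; inconclusive = some that reach 60%, reason not given; inactive = mean inhibition across replicates below 60%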
# KKLEB tox = reduces viability of KKLEB cystic fibrosis airway cells | KKLEB CF airway cells viability, ATPlite luminescence, overnight; active compounds read low; cells stimulated with P. aeruginosa culture filtrate | activity change (cytotoxicity), % at 5 µM | 0.36% of 360,000 active | AID 602141;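 active = corrected activity change at or below -50% at 5 µM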
# Active calls of the source: *; ? = inconclusive; . = no result given; ! = not active in a repeat.
SMILES,EBV LMP1 NFkB,HIF-2a inh,CF NFkB inh,Peg3 prom inh,MITF TRPM1 inh,KKLEB tox
CC1CCN(C(=O)/C(=C\c2cccs2)NC(=O)c2ccccc2)CC1,53*,18,6,14,-4,4
COc1ccc(/C(C)=N/OCC(=O)N=Nc2c(O)[nH]c3ccc(Br)cc23)cc1,8,-10,47,3,-3,-53*
OCc1ccc(O)c2ncccc12,-14,3,19,27,?,-2
Clc1cccc(Cc2c(C3CCCCC3)nc3c4ccccc4ccn23)c1,.,-133,.,.,.,.
COc1ccc(-c2cn3c4c(sc3n2)CCCC4)cc1,2,-19,-10,-58,-8,-67*
CCCC(=O)NC1CCc2cc(OC)c(OC)c(OC)c2-c2ccc(OC)c(=O)cc21 (stereo not drawn),-3,22,41,-20,49,-14
CN(C)c1nc(-c2ccccn2)nnc1-c1ccccc1,-18,8,19,53*,78*,-15
Cc1cccnc1Nc1nc(-c2ccccn2)cs1,51*,-180,9,-128,39,5
C[C@H](CO)N1C[C@H](C)[C@@H](CN(C)C(=O)Nc2ccc(C(F)(F)F)cc2)Oc2c(NC(=O)Nc3ccc4c(c3)OCO4)cccc2C1=O,5,-1,-53,-8,11,20
Nc1ccc2ccccc2c1[N+](=O)[O-],0,2,-7,19,5,-14
CCOC(=O)[C@]12CCC=C1N(Cc1ccc3c(c1)OCO3)C(=O)[C@H](CC(=O)NCCCOC)C2,.,7,.,.,.,.
COc1ccc(-c2nnn(CC(=O)N(Cc3cccs3)C(C)C(=O)NC3CCCC3)n2)cc1OC (stereo not drawn),4,19,3,34,16,6
CNc1ccc2ncc(-c3ccccc3C(C)=O)n2n1,.,-4,0,-18,.,8
Cc1cc(C)c(S(=O)(=O)/N=C2/C=C(Sc3ncn[nH]3)C(=O)c3ccccc32)cc1C,-2,68*,77*,106*,89*,-59*
COc1cc(/C=C/C(=O)c2c(O)ccc3c(C)cc(=O)oc23)ccc1O,18,29,4,44,2,-28
C=C1CC[C@@H]2[C@](C)(CCC[C@@]2(C)/C=C/[C@@H](O)C(C)(C)O)[C@H]1CC(=O)NCCS(=O)(=O)O,-9,14,-16,-10,8,16
COc1ccc2c(CC(=O)Nc3ncc(C)s3)coc2c1,-53,-238,26,65*,-40,-7
Cc1cc(C)cc(C(O)c2ncc(-c3ccccc3C(F)(F)F)[nH]2)c1 (stereo not drawn),.,20,-14,25,.,2
Cc1ccc(-c2cnc(C(O)c3cccc(Cl)c3)[nH]2)cc1 (stereo not drawn),.,-142,-22,-60,.,0
O=C(OCc1nnc(-c2ccc(Cl)cc2)o1)c1ccc(O)cc1,-7,-97,4,-64,-12,2
O=C1/C(=C/c2ccccc2F)SC(=S)N1CC(=O)N1CCCCC1c1cccnc1 (stereo not drawn),4,20,74*,76*,12,-28
CC1OC(CCc2cccc(Cl)c2)Cc2[nH][nH]c(=O)c21 (stereo not drawn),.,-33,.,.,.,.
Cc1cccc(-n2ncc3c(N(CCO)CCO)ncnc32)c1,-20,-215,-10,-215,-57,-7
O=C(CCl)N1c2ccccc2SCC1c1ccccc1 (stereo not drawn),9,27,9,68*,79*,10
Oc1ccc(Cl)cc1Sc1cc(Cl)ccc1O,1,10,63*,71*,16,10
SMILES,EBV LMP1 NFkB,HIF-2a inh,CF NFkB inh,Peg3 prom inh,MITF TRPM1 inh,KKLEB tox
CCOC(=O)c1[nH]c2cc3c(cc2c1NC(=O)CN1CCc2ccccc2C1)OCO3,7,-8,-2,68*,13,-4
Cc1cc(Cl)ccc1C(O)c1ncc(-c2ccc(C(F)(F)F)cc2)[nH]1 (stereo not drawn),.,2,15,37,.,-13
CC1=NN(c2nc(-c3ccc(C)cc3)cs2)C(=O)C1N=Nc1ccccc1O (stereo not drawn),-2,-32,-14,18,69*,14
COC(=O)c1ccc(COc2ccccc2/C=N/Nc2cccc(C(=O)O)c2)cc1,-26,-110,0,-181,-47,-2
Cc1ccc(/C=C2\SC(=S)N(CCCC(=O)N3CCOCC3)C2=O)cc1,9,58*,4,4,11,-9
COc1ccc(CN2C(=NC(=O)CCc3ccccc3)SC3CS(=O)(=O)CC32)cc1 (stereo not drawn),1,9,-10,35,1,11
Cn1c(NCc2ccccc2)nc2c1c(=O)n(Cc1ccc(Br)cc1)c(=O)n2C,15,25,2,51*,9,0
COc1ccc(Cl)c2sc(N(CCN(C)C)C(=O)CCS(=O)(=O)c3ccc(C)cc3)nc12,-8,2,17,18,5,-12
O=C(NCc1ccccc1)c1cc(C2COCCN2S(=O)(=O)c2ccccc2)on1 (stereo not drawn),.,10,6,10,.,-2
CCCSc1cc(NCCOC(=O)CCC)c([N+](=O)[O-])c2nonc12,0,14,-6,56*,-6,-2
O=C(Nc1ccccc1N1CCCCC1)c1ccc(Cl)c([N+](=O)[O-])c1,0,17,-2,101*,17,0
CC[C@H](C)[C@@H]1NC(=O)[C@@H](CC(C)C)NC(=O)[C@H](C(C)C)NC(=O)[C@H]2CSSC[C@H](NC1=O)C(=O)N2,.,96*,82*,98*,.,-106*
COc1cccc(NC(=O)c2cnc(NS(=O)(=O)c3ccccc3)nc2)c1,1,8,19,-3,.,-6
COc1ccccc1OC(=O)c1cc2ccccc2oc1=O,2,8,-8,-4,-9,4
OC(CCCN1CCCCC1)(c1ccccc1)c1ccccc1,89*,-8,-11,-12,-1,-17
COc1ccc(N2Cc3cccc(C(=O)NC(C)CCc4ccco4)c3C2=O)cc1 (stereo not drawn),47*,-27,-18,0,-9,5
Clc1cccc(Cl)c1/C=N/Nc1c(Cl)cncc1Cl,-6,8,-2,24,8,1
O=C1c2ccccc2C(=O)C1c1ccc(Br)cc1,-13,-13,-4,-286,-44,-2
CCOC(=O)c1ccc(NC(=O)c2nc[nH]c2C(=O)NCCCCCNC(=O)OC(C)(C)C)cc1,33,-1,20,70*,6,-16
CC1=C(/C=C/C(C)=C/C=C/C(C)=C/C(=O)Nc2ccc(O)cc2)C(C)(C)CCC1,5,11,4,61*!,-3,-9
CCN1CCN(CCNC(=O)c2ccc3nc(-c4cccc(C)c4)c(-c4cccc(C)c4)nc3c2)CC1,-6,2,12,91*,87*,4
CCc1ccc(/C=C2/SC(=S)N(CCCC(=O)Nc3cccc(C(=O)O)c3)C2=O)cc1,-1,23,24,-28,.,-18
O=C(COC(=O)Cc1n[nH]c(=O)c2ccccc12)Nc1ccc(Cl)cc1F,-18,15,-1,11,4,2

# Compound activity (PubChem)
